Compound activity (PubChem)
An excerpt weighted towards active compounds, which were near 5.6% of everything screened.
PKM2 activator – qHTS Assay for Activators of Human Muscle isoform 2 Pyruvate Kinase. actives 0.34% (n = 260,000). Potency, µM (top dose mostly 57.5 µM), for the others: top-dose activation, actives largely listed as activators. purified PKM2, Kinase-Glo ATP luminescence, activation; response scale: 0% is enzyme alone, no compound; further: potency means the concentration at half of the fitted maximal effect; nearly all actives have a fitted effect of over 55% in size
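Kinase-Glo luminescence reports ATP generated from ADP (0.1 mM) and PEP (0.5 mM) by purified hPK-M2 after 1 h at room temperature, pH 7.2 imidazole buffer; intermediate enzyme activity allows detecting inhibitors and activators.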
CtBP-E1A inh – qHTS Assay for Inhibitors of the CtBP/E1A Interaction. AlphaScreen GST-E1A/His-CtBP binding, 1536-well; hits give low values. AID 651724, 2012. activity change, % (concentration not given with the values). actives 0.49% (n = 340,000); in the data active means activity change below about -65%; inconclusive means mostly about -30% to -63%
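In 5 uL wells, 23 nL compound meets equimolar GST-E1A and His-CtBP (5X stock 125 nM each) for 2 h, 37 °C. Beads (5X, 50 ug/mL) then 1 h, 37 °C, dark.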
VP16 counter – VP16 counterscreen qHTS for inhibitors of ROR gamma transcriptional activity. Drosophila S2 Gal4-VP16 UAS-luciferase, luminescence, 20 h. Potency, µM (series often up to 53.6 µM), for the others: top-dose activity, negative = inhibition, hits mostly inhibitors. actives 3.5% (n = 310,000);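 further: Gal4-VP16 expression switched on by copper sulfate through the metallothionein promoter; potency means the concentration at half of the fitted maximal effect; nearly all actives have a fitted effect of over 50% in size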
Six1-Eya2 blk – qHTS Assay for Inhibitors of the Six1/Eya2 Interaction. AID 651725, 2012. Homeobox protein SIX1 (Homo sapiens) + Protein phosphatase EYA2 (Homo sapiens), …. AlphaScreen GST-Six1/His-Eya2 binding, biochemical; hits give low values. actives 0.56% (n = 360,000). activity change, % (no concentration beside the values); in the data active means activity change below about -65%; inconclusive means mostly about -30% to -63%
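Six1/Eya2 binding was read as AlphaScreen signal after compounds were pinned into GST-Six1 plus His-tagged Eya2 (5X stock 250/500 nM) in pH 8.0 Tris/NaCl/TCEP buffer, beads added, then incubated 1 h, 37 C, dark.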
RORgamma inh – qHTS for inhibitors of ROR gamma transcriptional activity; Drosophila S2 Gal4-RORgamma UAS-luciferase reporter, 20 h; actives 5.4% (n = 310,000); Potency, µM (highest dose often 53.6 µM), for the others: at the top dose activity change, negative = inhibition, usual class: inhibitors; Nuclear receptor ROR-gamma (Mus musculus), P51450; further: potency means the concentration at half of the fitted maximal effect; nearly all actives have a fitted effect of over 60% in size
Target sequence (P51450 whole entry, looked up, the tested form may be a part): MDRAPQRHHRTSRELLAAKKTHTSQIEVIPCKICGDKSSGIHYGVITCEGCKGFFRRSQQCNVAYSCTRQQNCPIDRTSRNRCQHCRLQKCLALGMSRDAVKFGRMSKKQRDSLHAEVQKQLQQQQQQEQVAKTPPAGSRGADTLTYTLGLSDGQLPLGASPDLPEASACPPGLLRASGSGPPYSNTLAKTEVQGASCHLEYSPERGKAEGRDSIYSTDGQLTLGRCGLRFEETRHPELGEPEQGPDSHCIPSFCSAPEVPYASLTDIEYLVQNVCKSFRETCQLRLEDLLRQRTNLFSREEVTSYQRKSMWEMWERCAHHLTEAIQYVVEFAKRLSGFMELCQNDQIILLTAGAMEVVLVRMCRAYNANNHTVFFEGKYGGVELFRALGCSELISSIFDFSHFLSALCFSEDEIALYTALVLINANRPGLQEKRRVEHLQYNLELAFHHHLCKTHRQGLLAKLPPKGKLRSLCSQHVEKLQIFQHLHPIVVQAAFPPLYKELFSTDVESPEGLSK
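Read-out: Photinus luciferase luminescence; inhibitors lower reporter signal. Insect Schneider cells with Gal4-ROR gamma fusion under metallothionein promoter, UAS reporter; 700 uM final copper sulfate induction, 20 hr, ambient temperature.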
An asterisk follows results filed as active; u = inconclusive; x = not tested or not shown; [ ] = dose if it differs, or a comment. Unless noted, the call rests on the fitted dose curve; in most records, active means well fitted curve in the direction sought with a large enough effect; inconclusive means small, poorly fitted or top-dose-only effect, or another doubt; inactive means no such curve, though single readings can be large; an effect the other way counts as inactive or inconclusive. On the % scale 0 is the no-effect control and ±100 the full control effect.

SMILES	PKM2 activator	CtBP-E1A inh	VP16 counter	Six1-Eya2 blk	RORgamma inh
Cc1c(-c2ccccc2)[n+](=O)c2c(n1[O-])CCCC2	1%	-27	-2%	10	13%
CCOC(=O)c1sc(Nc2nc3c(OC)cccc3s2)cc1C	2%	-4	u	-6	u
COc1ccc(N(CC(=O)Nc2cc([N+](=O)[O-])ccc2C)S(C)(=O)=O)cc1OC	-2%	1	-5%	13	13%
CS(=O)(=O)N1CCC(c2noc(-c3ccc(C(F)(F)F)cc3)n2)CC1	8%	10	10µM*	0	u
CC1(C)C(CSc2nc3ccccc3[nH]2)C1(Cl)Cl (stereo not drawn)	-4%	9	9%	4	-15%
O=C(NCc1ccco1)c1cccn2c(=O)c3cc4ccccc4cc3nc12	6%	x	11µM*	x	u
O=C(Cc1c(F)cccc1Cl)NNC(=O)c1ccc(Br)s1	x	13	x	5	x
CC(=O)CSc1ncnc2sc3c(c12)CCC(C)C3 (stereo not drawn)	6%	26	u	24	3.2µM*
CCCCn1c(N)c(C(=S)NC(=O)CC(C)C)c(=O)n(C)c1=O	2%	-10	1.1µM*	-3	1.1µM*
CSc1ccc(S(=O)(=O)N2CCC(C(=O)NCc3ccco3)CC2)cc1	10µM*	0	u	2	26%
Cc1c(O)c(O)cc2c1oc1c3ccccc3oc(=O)c21	u	x	u	x	7.1µM*
Cc1ccc(NC(=O)CSc2nnc3c(n2)[nH]c2ccccc23)cc1	x	3	-2%	5	11%
Cn1cc(Br)c(C(=O)NC(=S)N2CCN(c3ccccn3)CC2)n1	-6%	-22	13µM*	-3	4µM*
O=C(CCCSc1nc2ccccc2[nH]1)Nc1nnc(-c2ccccc2)o1	-7%	u	-22%	u	13µM*
COc1ccccc1-c1nc(-c2ccccn2)no1	-95%	-2	7.1µM*	-4	2.5µM*
Cc1ccc(NC(=S)N/N=C/c2c(Cl)cccc2Cl)c(C)c1	5%	-21	0.89µM*	-20	0.79µM*
C/C(=N\Nc1nc(-c2ccccc2O)nc2ccccc12)c1ccccc1	6%	-11	u	1	4.5µM*
CCOC(=O)N/N=C\c1ccc(-c2cc(Cl)ccc2Cl)o1	-7%	7	-19%	-9	22%
Cc1ccc2nc(NC(=O)c3ccccn3)sc2c1	-23%	u	1.1µM*	-73*	0.35µM*
Cc1c(CC(=O)NCCCC(=O)O)c(=O)oc2cc3occ(-c4ccccc4)c3cc12	x	-28	-3%	u	-5%
COc1ccccc1CN(Cc1cc2cc3c(cc2[nH]c1=O)OCCO3)Cc1nnnn1Cc1ccco1	20µM*	41	6%	0	u
C=C(C)Cn1c(SCC(=O)N/N=C/c2c(O)ccc3ccccc23)nc2ccccc2c1=O	-9%	2	2.5µM*	-9	0.63µM*
O=C(N/N=C/c1ccco1)C1(O)c2ccccc2-c2ccccc21	-1%	7	1%	7	u
O=C(N/N=C/c1ccccc1)c1n[nH]c2c1CCCC2	-8%	x	-28%	1	u
Cc1cccc(-n2ncc3c(NCc4ccco4)ncnc32)c1	7%	0	4%	-17	u
SMILES	PKM2 activator	CtBP-E1A inh	VP16 counter	Six1-Eya2 blk	RORgamma inh
Cc1ccc(NC(=O)CN2CCN(C)CC2)cc1S(=O)(=O)N1CCOCC1	x	8	x	5	x
Cc1cc(NCc2ccccn2)n2nc(C)c(-c3ccccc3)c2n1	0%	-8	0.32µM*	-6	0.71µM*
O=C(Nc1ccncc1NC(=O)c1cccc([N+](=O)[O-])c1)c1cccc([N+](=O)[O-])c1	0%	7	-13%	-2	-2%
CCCCn1c(SCC(=O)NC(C)CC)nc2ccc(N3CCOCC3)cc2c1=O (stereo not drawn)	-4%	2	20µM*	0	1.3µM*
CN(C)C(=O)c1cccc(-c2cnc3c(NC=O)cc(-c4ccccc4F)cn23)c1	x	-28	x	u	x
O=C(Cc1ccccc1)N/N=C/c1ccc([N+](=O)[O-])s1	-2%	-1	u	0	u
CN=C(NC#N)Nc1ccc(C2=NNC(=O)C[C@@H]2C)cc1	x	x	-9%	x	-1%
COc1ccc(-n2c(=O)c(-c3cccs3)nc3cnc(N4CCNCC4)nc32)cc1	x	x	10µM*	x	u
Cc1cccc(NC(=S)N2CCCCCC2)c1	5%	6	u	-2	u
O=C(Cn1ccc(C(F)(F)F)n1)N/N=C/c1ccc2c(c1)OCO2	4%	-18	-15%	2	-1%
Cc1nn(-c2ccc(Cl)cc2)c2[nH]c(CCl)cc(=O)c12	0%	3	-12%	-4	14%
Cc1cccc(NC(=O)c2nc[nH]c2C(=O)N[C@@H](Cc2ccccc2)C(=O)OC(C)(C)C)c1	0%	-6	7.1µM*	-9	3.2µM*
COc1cccc(/C=N/NC(=O)C(=O)N/N=C/c2cccc(OC)c2O)c1O	0%	u	-7%	u	19%
C[C@H]1Cc2c(COc3ccccc3)nc3c(c2CO1)CN(S(=O)(=O)c1ccc(Cl)c2nonc12)CC3	-9%[11.5 µM]	x	x	x	x
Cc1cc2nc3c(=O)[nH]c(=O)nc-3n(C)c2cc1C=O	x	x	2%	x	10µM*
CCC(C)C(=O)N1CCc2cc(-c3csc(N)n3)ccc21 (stereo not drawn)	2%	-3	-4%	-6	8%
O=C(CSCC(=O)Nc1nccs1)Nc1ccccc1	-11%	1	-22%	-3	28%
O=C(CSc1ccccn1)Nc1ccc(NC(=O)CSc2ccccn2)cc1	u	4	-5%	4	0%
O=C(NCc1cccs1)C1CCN(S(=O)(=O)c2ccccc2F)CC1	14µM*	-13	8%	0	u
